# Laboratory results taken from paper PMC7862700, “An all-to-all approach to the identification of sequence-specific readers for epigenetic DNA modifications on cytosine”.
# How the values were obtained:
# Experiment in all cases: DAPPL (digital affinity profiling via proximity ligation, sequencing); 10 mM Tris-HCl pH 7.5, 50 mM NaCl, 1 mM DTT, 4% glycerol, room temperature, 30 min; GST-TFs on glutathione beads, 16-mer random dsDNA library, 0.1% formaldehyde crosslink after washing; high values mean tight binding
# FEV = molecular target: T1, FEV (Homo sapiens, UniProt Q99581 1-238); conditions: protein: recombinant; tags: N-terminal GST; dsDNA, one strand shown
# T1 sequence: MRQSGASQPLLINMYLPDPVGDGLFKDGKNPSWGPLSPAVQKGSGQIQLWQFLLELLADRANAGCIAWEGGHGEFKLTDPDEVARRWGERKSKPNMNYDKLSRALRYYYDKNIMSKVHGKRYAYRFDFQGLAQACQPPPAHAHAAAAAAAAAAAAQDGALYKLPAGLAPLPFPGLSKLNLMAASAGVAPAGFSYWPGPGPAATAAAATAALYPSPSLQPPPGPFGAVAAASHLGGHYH
# In short: (§1)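 A tag-only sample was pooled with DNA-barcoded human transcription factors that had been expressed in yeast as GST fusions and captured on glutathione beads. The pools were incubated for 30 min at room temperature with 200 nmole of a random double-stranded 16-mer DNA library in Tris/NaCl/DTT/glycerol buffer, then washed, crosslinked with 0.1% formaldehyde, proximity-ligated (BsaI/T4 ligase, 1 h, 37 °C), PCR-amplified and sequenced on an Illumina NextSeq500. Binding signal is each hexamer's read frequency for a factor divided by its frequency for the tag-only sample.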
# ETV5 = ETV5 (Homo sapiens, UniProt P41161 1-510); conditions: protein: recombinant; tags: N-terminal GST; dsDNA, one strand shown
# In short: as §1
# HSF1 = HSF1 (Homo sapiens, UniProt Q00613 1-529); conditions: protein: recombinant; tags: N-terminal GST; chain copies: 3; dsDNA, one strand shown
# In short: as §1
# SPIC = molecular target: T2, SPIC (Homo sapiens, UniProt Q8N5J4 1-248); conditions: protein: recombinant; tags: N-terminal GST; dsDNA, one strand shown
# T2 sequence: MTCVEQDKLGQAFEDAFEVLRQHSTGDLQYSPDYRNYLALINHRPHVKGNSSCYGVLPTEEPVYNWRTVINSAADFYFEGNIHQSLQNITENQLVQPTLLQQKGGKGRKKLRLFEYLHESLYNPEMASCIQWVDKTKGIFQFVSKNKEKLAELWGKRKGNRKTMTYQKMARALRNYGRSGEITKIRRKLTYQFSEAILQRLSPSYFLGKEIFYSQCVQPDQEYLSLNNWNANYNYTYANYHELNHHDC
# In short: as §1
# ELF4 = ELF4 (Homo sapiens, UniProt Q99607 1-663); conditions: protein: recombinant; tags: N-terminal GST; dsDNA, one strand shown
# In short: as §1
# ELK4 = molecular target: T3, ELK4 (Homo sapiens, UniProt P28324-2 1-405); conditions: protein: recombinant; tags: N-terminal GST; dsDNA, one strand shown
# T3 sequence: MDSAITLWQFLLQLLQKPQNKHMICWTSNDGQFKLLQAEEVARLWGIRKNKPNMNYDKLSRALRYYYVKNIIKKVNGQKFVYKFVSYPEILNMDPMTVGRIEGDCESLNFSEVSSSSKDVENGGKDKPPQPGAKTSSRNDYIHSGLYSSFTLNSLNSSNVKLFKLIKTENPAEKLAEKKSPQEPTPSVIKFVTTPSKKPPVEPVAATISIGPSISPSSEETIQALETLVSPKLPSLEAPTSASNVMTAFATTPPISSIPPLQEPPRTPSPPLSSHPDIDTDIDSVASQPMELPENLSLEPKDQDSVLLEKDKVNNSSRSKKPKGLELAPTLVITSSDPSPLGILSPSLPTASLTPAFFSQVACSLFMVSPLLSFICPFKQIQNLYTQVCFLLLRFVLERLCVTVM
# In short: as §1
# ETV2 = molecular target: T4, ETV2 (Homo sapiens, UniProt O00321 1-342); conditions: protein: recombinant; tags: N-terminal GST; dsDNA, one strand shown
# T4 sequence: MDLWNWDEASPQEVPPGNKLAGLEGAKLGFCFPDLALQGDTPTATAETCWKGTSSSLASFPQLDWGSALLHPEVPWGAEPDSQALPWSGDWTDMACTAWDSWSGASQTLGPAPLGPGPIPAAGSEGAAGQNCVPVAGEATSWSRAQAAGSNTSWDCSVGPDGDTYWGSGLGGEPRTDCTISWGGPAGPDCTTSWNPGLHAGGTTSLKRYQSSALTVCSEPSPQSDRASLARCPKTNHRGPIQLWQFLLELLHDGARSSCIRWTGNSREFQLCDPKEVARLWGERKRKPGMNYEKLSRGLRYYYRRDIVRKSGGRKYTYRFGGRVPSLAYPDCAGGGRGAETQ
# In short: as §1
# ELF3 = molecular target: T5, ELF3 (Homo sapiens, UniProt P78545 1-371); conditions: protein: recombinant; tags: N-terminal GST; dsDNA, one strand shown
# T5 sequence: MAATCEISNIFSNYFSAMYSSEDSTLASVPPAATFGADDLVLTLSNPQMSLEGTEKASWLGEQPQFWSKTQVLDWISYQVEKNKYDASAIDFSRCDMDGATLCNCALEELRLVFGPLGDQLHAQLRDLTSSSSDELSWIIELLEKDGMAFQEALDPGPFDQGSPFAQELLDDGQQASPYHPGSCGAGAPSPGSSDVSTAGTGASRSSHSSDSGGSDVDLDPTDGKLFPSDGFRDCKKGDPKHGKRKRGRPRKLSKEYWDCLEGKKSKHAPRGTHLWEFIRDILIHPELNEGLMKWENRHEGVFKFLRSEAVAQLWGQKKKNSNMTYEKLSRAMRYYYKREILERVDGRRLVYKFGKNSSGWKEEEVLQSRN
# In short: as §1
# CRX = CRX (Homo sapiens, UniProt O43186 1-299); conditions: protein: recombinant; tags: N-terminal GST; dsDNA, one strand shown
# In short: as §1
# ETV1 = ETV1 (Homo sapiens, UniProt P50549 1-477); conditions: protein: recombinant; tags: N-terminal GST; dsDNA, one strand shown
# In short: as §1
# ERF = molecular target: T6, ERF (Homo sapiens, UniProt P50548 1-548); conditions: protein: recombinant; tags: N-terminal GST; dsDNA, one strand shown
# T6 sequence: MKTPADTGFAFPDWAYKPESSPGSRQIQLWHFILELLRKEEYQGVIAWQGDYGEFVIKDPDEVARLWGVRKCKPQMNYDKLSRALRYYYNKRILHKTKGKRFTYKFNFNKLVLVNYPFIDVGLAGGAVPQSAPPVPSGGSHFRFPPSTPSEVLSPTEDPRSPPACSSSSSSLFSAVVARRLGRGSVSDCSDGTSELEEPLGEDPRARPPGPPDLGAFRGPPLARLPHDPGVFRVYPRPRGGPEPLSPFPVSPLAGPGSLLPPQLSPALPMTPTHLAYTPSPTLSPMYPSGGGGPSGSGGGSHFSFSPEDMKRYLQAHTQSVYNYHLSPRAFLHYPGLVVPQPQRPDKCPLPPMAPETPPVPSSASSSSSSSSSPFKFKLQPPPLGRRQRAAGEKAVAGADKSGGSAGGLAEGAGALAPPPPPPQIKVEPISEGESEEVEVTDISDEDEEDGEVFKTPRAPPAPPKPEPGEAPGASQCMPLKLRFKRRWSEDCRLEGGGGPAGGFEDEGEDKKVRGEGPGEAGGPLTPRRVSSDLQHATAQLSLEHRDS
# In short: as §1
# ETV3L = molecular target: T7, ETV3L (Homo sapiens, UniProt Q6ZN32 1-361); conditions: protein: recombinant; tags: N-terminal GST; dsDNA, one strand shown
# T7 sequence: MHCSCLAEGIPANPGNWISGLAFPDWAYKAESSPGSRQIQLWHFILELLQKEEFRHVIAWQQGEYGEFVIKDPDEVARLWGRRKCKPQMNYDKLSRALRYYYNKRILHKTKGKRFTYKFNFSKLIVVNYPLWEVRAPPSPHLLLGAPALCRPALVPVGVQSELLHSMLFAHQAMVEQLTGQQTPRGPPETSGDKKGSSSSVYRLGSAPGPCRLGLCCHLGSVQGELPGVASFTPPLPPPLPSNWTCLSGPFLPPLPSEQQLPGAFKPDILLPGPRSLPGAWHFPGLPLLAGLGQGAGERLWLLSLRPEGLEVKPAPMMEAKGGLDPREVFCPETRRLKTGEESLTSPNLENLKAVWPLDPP
# In short: as §1
# ETS2 = molecular target: T8, ETS2 (Homo sapiens, UniProt P15036 1-469); conditions: protein: recombinant; tags: N-terminal GST; dsDNA, one strand shown
# T8 sequence: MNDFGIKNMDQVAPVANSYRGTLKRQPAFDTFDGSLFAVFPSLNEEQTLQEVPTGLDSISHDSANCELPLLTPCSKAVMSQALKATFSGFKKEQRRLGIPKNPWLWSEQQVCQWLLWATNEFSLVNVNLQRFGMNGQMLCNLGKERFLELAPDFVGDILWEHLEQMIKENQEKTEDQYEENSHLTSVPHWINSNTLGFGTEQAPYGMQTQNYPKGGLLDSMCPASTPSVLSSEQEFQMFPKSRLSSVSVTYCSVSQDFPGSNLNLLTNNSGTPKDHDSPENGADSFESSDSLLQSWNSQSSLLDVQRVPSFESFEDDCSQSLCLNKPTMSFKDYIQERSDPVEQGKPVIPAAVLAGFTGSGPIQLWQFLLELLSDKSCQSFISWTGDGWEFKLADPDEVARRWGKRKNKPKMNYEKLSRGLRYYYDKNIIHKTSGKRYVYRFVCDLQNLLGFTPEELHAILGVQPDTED
# In short: as §1
# SPDEF = molecular target: T9, SPDEF (Homo sapiens, UniProt O95238 1-335); conditions: protein: recombinant; tags: N-terminal GST; dsDNA, one strand shown
# T9 sequence: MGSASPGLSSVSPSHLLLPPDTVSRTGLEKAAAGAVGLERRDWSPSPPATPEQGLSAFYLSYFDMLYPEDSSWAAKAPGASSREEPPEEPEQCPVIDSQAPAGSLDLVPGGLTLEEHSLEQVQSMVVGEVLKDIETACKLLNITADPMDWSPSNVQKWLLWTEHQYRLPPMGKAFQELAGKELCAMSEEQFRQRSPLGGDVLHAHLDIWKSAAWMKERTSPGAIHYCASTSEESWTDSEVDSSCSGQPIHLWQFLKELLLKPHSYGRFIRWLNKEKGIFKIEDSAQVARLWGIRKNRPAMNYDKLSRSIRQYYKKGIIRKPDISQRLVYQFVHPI
# In short: as §1
# ETV7 = molecular target: T10, ETV7 (Homo sapiens, UniProt Q9Y603 1-341); conditions: protein: recombinant; tags: N-terminal GST; dsDNA, one strand shown
# T10 sequence: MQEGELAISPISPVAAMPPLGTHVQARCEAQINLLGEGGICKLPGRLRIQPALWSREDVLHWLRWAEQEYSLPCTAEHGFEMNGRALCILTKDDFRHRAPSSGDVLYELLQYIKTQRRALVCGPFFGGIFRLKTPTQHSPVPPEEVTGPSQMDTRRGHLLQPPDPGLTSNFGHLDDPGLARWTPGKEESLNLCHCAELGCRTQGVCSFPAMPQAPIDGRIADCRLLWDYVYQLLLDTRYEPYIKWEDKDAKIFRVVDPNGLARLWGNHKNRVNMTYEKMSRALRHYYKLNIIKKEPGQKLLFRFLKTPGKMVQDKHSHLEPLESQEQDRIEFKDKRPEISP
# In short: as §1
# ELF5 = molecular target: T11, ELF5 (Homo sapiens, UniProt Q9UKW6-2 1-255); conditions: protein: recombinant; tags: N-terminal GST; dsDNA, one strand shown
# T11 sequence: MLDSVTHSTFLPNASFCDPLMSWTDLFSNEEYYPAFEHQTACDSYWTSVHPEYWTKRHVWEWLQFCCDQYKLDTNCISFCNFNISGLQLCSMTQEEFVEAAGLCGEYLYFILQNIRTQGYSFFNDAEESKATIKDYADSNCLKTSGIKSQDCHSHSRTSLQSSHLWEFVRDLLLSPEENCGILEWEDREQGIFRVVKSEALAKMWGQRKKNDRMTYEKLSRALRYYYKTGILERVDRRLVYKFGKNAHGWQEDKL
# In short: as §1
# ETV3 = molecular target: T12, ETV3 (Homo sapiens, UniProt P41162-2 1-143); conditions: protein: recombinant; tags: N-terminal GST; dsDNA, one strand shown
# T12 sequence: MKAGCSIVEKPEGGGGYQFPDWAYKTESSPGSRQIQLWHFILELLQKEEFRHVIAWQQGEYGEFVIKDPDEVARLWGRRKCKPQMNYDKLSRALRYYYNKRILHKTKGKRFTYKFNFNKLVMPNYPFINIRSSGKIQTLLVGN
# In short: as §1
# ETV6 = ETV6 (Homo sapiens, UniProt P41212 1-452); conditions: protein: recombinant; tags: N-terminal GST; dsDNA, one strand shown
# In short: as §1
# Sequence of ETV1 (P50549 whole entry): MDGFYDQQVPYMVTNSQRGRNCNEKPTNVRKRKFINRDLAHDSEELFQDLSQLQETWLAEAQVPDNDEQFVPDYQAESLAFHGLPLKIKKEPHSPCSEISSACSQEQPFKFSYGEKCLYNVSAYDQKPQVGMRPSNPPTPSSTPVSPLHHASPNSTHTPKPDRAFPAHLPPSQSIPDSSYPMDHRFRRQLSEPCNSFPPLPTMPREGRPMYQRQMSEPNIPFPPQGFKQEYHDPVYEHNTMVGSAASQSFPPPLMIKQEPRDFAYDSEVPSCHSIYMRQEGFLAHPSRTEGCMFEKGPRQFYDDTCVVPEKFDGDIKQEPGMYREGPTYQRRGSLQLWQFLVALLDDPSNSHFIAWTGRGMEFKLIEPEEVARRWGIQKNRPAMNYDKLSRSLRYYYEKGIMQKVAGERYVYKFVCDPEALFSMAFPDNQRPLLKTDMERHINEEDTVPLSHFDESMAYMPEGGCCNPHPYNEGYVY
# Sequence of CRX (O43186 whole entry): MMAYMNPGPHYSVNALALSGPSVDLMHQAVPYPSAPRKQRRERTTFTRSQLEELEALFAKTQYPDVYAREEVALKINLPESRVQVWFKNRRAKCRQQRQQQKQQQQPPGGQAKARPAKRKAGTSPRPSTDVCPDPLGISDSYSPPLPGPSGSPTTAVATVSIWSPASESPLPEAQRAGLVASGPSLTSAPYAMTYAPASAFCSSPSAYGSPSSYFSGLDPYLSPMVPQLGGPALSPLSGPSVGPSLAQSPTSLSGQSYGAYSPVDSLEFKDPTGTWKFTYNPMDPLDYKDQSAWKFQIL
# Sequence of HSF1 (Q00613 whole entry): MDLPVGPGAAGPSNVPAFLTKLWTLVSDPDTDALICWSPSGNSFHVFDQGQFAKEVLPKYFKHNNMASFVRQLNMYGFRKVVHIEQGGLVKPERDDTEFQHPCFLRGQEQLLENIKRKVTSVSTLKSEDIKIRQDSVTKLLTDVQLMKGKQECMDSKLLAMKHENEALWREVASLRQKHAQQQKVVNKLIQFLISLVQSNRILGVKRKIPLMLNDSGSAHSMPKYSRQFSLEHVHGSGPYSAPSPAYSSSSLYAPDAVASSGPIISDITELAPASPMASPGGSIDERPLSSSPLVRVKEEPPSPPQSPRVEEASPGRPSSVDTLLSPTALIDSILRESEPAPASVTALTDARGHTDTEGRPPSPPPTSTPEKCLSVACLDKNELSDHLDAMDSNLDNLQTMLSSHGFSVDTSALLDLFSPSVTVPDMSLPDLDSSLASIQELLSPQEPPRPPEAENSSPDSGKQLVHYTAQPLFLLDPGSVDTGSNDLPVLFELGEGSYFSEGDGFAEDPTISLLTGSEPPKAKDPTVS
# Sequence of ETV6 (P41212 whole entry): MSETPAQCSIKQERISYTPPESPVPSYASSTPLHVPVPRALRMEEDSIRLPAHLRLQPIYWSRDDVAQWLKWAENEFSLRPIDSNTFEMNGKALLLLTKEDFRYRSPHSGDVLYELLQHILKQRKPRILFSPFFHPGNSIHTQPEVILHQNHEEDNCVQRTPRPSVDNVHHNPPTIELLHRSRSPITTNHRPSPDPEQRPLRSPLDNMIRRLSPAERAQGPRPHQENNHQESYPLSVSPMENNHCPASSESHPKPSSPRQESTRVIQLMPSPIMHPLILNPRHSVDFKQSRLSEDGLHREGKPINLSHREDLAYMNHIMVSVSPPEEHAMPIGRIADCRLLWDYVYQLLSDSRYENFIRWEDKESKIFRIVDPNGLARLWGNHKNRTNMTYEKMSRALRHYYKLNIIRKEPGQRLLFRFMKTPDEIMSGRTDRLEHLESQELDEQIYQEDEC
# Sequence of ELF4 (Q99607 whole entry): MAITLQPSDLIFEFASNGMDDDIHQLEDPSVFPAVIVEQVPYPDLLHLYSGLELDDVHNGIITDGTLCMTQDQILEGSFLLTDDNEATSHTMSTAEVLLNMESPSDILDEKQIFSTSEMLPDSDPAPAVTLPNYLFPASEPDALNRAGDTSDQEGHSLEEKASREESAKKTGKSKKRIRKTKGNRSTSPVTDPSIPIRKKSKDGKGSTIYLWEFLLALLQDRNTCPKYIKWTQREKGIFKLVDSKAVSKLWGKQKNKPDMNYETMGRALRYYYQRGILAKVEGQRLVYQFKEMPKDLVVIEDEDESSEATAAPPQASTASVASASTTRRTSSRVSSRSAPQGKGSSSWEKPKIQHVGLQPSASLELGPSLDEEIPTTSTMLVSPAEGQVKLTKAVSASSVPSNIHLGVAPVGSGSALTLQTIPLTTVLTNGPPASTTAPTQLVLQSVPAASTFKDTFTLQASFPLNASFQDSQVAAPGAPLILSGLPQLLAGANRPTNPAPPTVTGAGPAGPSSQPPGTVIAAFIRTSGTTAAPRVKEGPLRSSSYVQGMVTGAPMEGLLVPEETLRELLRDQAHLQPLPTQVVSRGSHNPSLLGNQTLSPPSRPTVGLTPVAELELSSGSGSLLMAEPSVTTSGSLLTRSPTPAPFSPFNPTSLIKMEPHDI
# Sequence of ETV5 (P41161 whole entry): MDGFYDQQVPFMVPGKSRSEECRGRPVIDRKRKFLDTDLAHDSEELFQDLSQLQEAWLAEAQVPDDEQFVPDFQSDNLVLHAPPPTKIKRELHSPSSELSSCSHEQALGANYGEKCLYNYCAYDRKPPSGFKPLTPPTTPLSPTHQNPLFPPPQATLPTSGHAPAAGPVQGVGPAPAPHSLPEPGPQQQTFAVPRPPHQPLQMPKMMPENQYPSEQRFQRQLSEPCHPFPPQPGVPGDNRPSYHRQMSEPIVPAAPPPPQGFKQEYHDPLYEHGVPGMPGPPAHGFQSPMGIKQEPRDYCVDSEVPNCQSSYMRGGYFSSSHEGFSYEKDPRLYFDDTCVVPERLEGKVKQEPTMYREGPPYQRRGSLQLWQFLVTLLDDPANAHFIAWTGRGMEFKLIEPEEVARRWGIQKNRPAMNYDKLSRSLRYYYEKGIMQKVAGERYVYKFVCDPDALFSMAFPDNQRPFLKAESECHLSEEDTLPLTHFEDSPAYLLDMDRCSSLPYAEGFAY
sequence,measurement,setting,value
CCTTCA,binding signal,FEV,"1.48 fold enrichment (6-mer frequency, TF over GST control)"
same,binding signal,ETV5,"1.45 fold enrichment (6-mer frequency, TF over GST control)"
same,binding signal,HSF1,"1.36 fold enrichment (6-mer frequency, TF over GST control)"
same,binding signal,SPIC,"1.31 fold enrichment (6-mer frequency, TF over GST control)"
same,binding signal,ELF4,"1.42 fold enrichment (6-mer frequency, TF over GST control)"
same,binding signal,ELK4,"1.69 fold enrichment (6-mer frequency, TF over GST control)"
same,binding signal,ETV2,"1.49 fold enrichment (6-mer frequency, TF over GST control)"
same,binding signal,ELF3,"1.4 fold enrichment (6-mer frequency, TF over GST control)"
same,binding signal,CRX,"1.34 fold enrichment (6-mer frequency, TF over GST control)"
same,binding signal,ETV1,"1.55 fold enrichment (6-mer frequency, TF over GST control)"
same,binding signal,ERF,"1.42 fold enrichment (6-mer frequency, TF over GST control)"
same,binding signal,ETV3L,"1.21 fold enrichment (6-mer frequency, TF over GST control)"
same,binding signal,ETS2,"1.38 fold enrichment (6-mer frequency, TF over GST control)"
same,binding signal,SPDEF,"1.48 fold enrichment (6-mer frequency, TF over GST control)"
same,binding signal,ETV7,"1.26 fold enrichment (6-mer frequency, TF over GST control)"
same,binding signal,ELF5,"1.56 fold enrichment (6-mer frequency, TF over GST control)"
same,binding signal,ETV3,"1.46 fold enrichment (6-mer frequency, TF over GST control)"
same,binding signal,ETV6,"1.5 fold enrichment (6-mer frequency, TF over GST control)"
